Assay results from PubChem BioAssay (NCI).
The panel holds about 79,000 compounds, 15% with a hit somewhere; the sample as a whole holds those more often. Values without a mark were called inactive. Activity calls are given as the source filed them. Cut-off read from the data, not from the text of the source: active = growth inhibition above about 70%; inactive = the rest.

Columns and labels:
[1] = NCI Yeast Anticancer Drug Screen. Data for the wt1 strain (AID 149);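 note: 0% = growth of vehicle-treated wt1 cultures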; conditions: S. cerevisiae wt1 strain (SPY 50644) growth inhibition, hits give high values
Method in brief: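 The wt1 strain was treated with compounds, and growth was compared with vehicle-treated cultures to give inhibition.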

[2] = NCI Yeast Anticancer Drug Screen. Data for the mgt1 strain (AID 153); conditions: S. cerevisiae mgt1 mutant growth inhibition, hits give high values
Method in brief: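 Growth inhibition relative to vehicle controls was scored for the mgt1 yeast strain after compound exposure.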

[3] = NCI Yeast Anticancer Drug Screen. Data for the rad50 strain (AID 155);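 note: 0% = growth of vehicle-only cultures of the same strain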; conditions: S. cerevisiae rad50 strain growth inhibition, hits give high values
Method in brief: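 Cells are treated with compound, grown, and their growth is then scored against vehicle-only cultures of the same repair-deficient yeast strain.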

[4] = NCI Yeast Anticancer Drug Screen. Data for the mec2-1 strain (AID 157); conditions: S. cerevisiae mec2-1 strain, hits give high values
Method in brief: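 Growth inhibition is read against vehicle-treated controls after compound exposure of the mec2-1 yeast strain, which is defective in DNA damage repair or cell cycle control.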

[5] = NCI Yeast Anticancer Drug Screen. Data for the rad14 strain (AID 159);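 note: 0% = growth of vehicle-treated control cultures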; conditions: S. cerevisiae rad14 strain growth inhibition, hits give high values
Method in brief: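 Readout: yeast growth inhibition, referenced to vehicle-only cultures. Strain bears a defined alteration in DNA damage repair.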

[6] = NCI Yeast Anticancer Drug Screen. Data for the sgs1 mgt1 strain (AID 161);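 note: 0% = growth of cultures given vehicle only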; conditions: S. cerevisiae sgs1 mgt1 strain, hits give high values
Method in brief: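 Yeast cells carrying a defined DNA-repair defect were exposed to test compounds. Growth inhibition was measured relative to vehicle-treated controls.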

[7] = NCI Yeast Anticancer Drug Screen. Data for the CLN2oe strain (AID 163);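 note: 0% = growth of vehicle-only control cultures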; conditions: S. cerevisiae CLN2oe strain, hits give high values
Method in brief: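 Compound-treated yeast; growth vs vehicle ctrl = % inhibition. Genetically altered strain (cell-cycle control).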

[8] = NCI Yeast Anticancer Drug Screen. Data for the cln2 rad14 strain (AID 165);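 note: 0% = growth equal to vehicle treated cultures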; conditions: S. cerevisiae cln2 rad14 strain, hits give high values
Method in brief: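 Growth inhibition, relative to vehicle-treated controls, is the read-out. The test organism is a yeast strain with defined genetic alterations, cln2 rad14.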

[9] = NCI Yeast Anticancer Drug Screen. Data for the bub3 strain (AID 167); conditions: S. cerevisiae bub3 mutant strain, hits give high values
Method in brief: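 Part of a panel of yeast mutants defective in DNA damage repair or cell cycle regulation. Each strain is grown with compound, and inhibition is calculated relative to solvent-treated cultures.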

[10] = NCI Yeast Anticancer Drug Screen. Data for the wt2 strain (AID 169);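 note: 0% = growth of vehicle-treated yeast cultures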; conditions: S. cerevisiae wt2 strain growth inhibition, hits give high values
Method in brief: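 Compound exposure of yeast; growth compared with vehicle controls; inhibition reported.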

[11] = NCI Yeast Anticancer Drug Screen. Data for the mlh1 strain (AID 171);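 note: 0% = growth of vehicle-treated control cultures of the same strain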; conditions: S. cerevisiae mlh1 strain growth inhibition, hits give high values
Method in brief: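 Compounds are applied to a genetically altered yeast strain, and its growth is compared with that of vehicle-treated cultures to give percent inhibition.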

[12] = at 5.0 µM (retest, dose inferred, filed as 0.5)
[13] = at 50.0 µM (retest, dose inferred, filed as 5.0)

Compound CCOc1ccccc1N1C(=O)CC(Sc2ccccc2N)C1=O (stereo not given) has a growth inhibition ([1]; at 1.2 µM) of 12%, a growth inhibition ([1]; at 3.7 µM) of 17% and a growth inhibition ([1]; at 11.0 µM) of 10%. It also gave a growth inhibition ([1]; at 33.0 µM) of 15%, a growth inhibition ([1]; at 100.0 µM) of 9% and a growth inhibition ([2]; at 1.2 µM) of 3%. The growth inhibition ([2]; at 3.7 µM) was -10%, the growth inhibition ([2]; at 11.0 µM) was -13% and the growth inhibition ([2]; at 33.0 µM) was -5%. The growth inhibition ([2]; at 100.0 µM) was 1%, the growth inhibition ([3]; at 1.2 µM) was 13% and the growth inhibition ([3]; at 3.7 µM) was 2%. The growth inhibition [3, 12] was 39%, the growth inhibition ([3]; at 11.0 µM) was 17% and the growth inhibition ([3]; at 33.0 µM) was 10%. For the same compound, the growth inhibition [3, 13] was 75% (active), the growth inhibition ([3]; at 50.0 µM) was 0.8% and the growth inhibition ([3]; at 100.0 µM) was -20%. It also gave a growth inhibition ([4]; at 1.2 µM) of 2%, a growth inhibition ([4]; at 3.7 µM) of 10% and a growth inhibition [4, 12] of 57%. For the same compound, the growth inhibition ([4]; at 11.0 µM) was -9%, the growth inhibition ([4]; at 33.0 µM) was 0% and the growth inhibition [4, 13] was 85% (active). The growth inhibition ([4]; at 50.0 µM) was -12.4%, the growth inhibition ([4]; at 100.0 µM) was -19% and the growth inhibition ([5]; at 1.2 µM) was -23%. The growth inhibition ([5]; at 3.7 µM) was -23%, the growth inhibition ([5]; at 11.0 µM) was -41% and the growth inhibition ([5]; at 33.0 µM) was -48%. The growth inhibition ([5]; at 100.0 µM) was -55%, the growth inhibition [6, 12] was -5% and the growth inhibition [6, 13] was 24%. For the same compound, the growth inhibition ([6]; at 50.0 µM) was 14.4%, the growth inhibition ([7]; at 1.2 µM) was 10% and the growth inhibition ([7]; at 3.7 µM) was 6%. It also gave a growth inhibition ([7]; at 11.0 µM) of 1%, a growth inhibition ([7]; at 33.0 µM) of -15% and a growth inhibition ([7]; at 100.0 µM) of -19%. The growth inhibition [8, 12] was 39%, the growth inhibition [8, 13] was 1% and the growth inhibition ([8]; at 50.0 µM) was -13.9%. For the same compound, the growth inhibition ([9]; at 1.2 µM) was -4%, the growth inhibition ([9]; at 3.7 µM) was 1% and the growth inhibition [9, 12] was 30%. The growth inhibition ([9]; at 11.0 µM) was -10%, the growth inhibition ([9]; at 33.0 µM) was -23% and the growth inhibition [9, 13] was 38%. It also gave a growth inhibition ([9]; at 50.0 µM) of 11.4%, a growth inhibition ([9]; at 100.0 µM) of -38% and a growth inhibition ([10]; at 1.2 µM) of -2%. The growth inhibition ([10]; at 3.7 µM) was -7%, the growth inhibition ([10]; at 11.0 µM) was -8% and the growth inhibition ([10]; at 33.0 µM) was -7%. It also gave a growth inhibition ([10]; at 100.0 µM) of -13%, a growth inhibition ([11]; at 1.2 µM) of -10% and a growth inhibition ([11]; at 3.7 µM) of -18%. For the same compound, the growth inhibition ([11]; at 11.0 µM) was -33%, the growth inhibition ([11]; at 33.0 µM) was -18% and the growth inhibition ([11]; at 100.0 µM) was -24%.
